From the supplement of paper PMC10681739 come the findings set out here.

The full ranking holds about 2,700 sequences; the median of “arbitrary fluorescence units” is about 4,100, and the highest 2% start at about 54,000. The sample as a whole holds a higher share of the highest values than the screen did.

For the assay, the target named is T1, ETS1 (UniProt P14921).
T1 sequence: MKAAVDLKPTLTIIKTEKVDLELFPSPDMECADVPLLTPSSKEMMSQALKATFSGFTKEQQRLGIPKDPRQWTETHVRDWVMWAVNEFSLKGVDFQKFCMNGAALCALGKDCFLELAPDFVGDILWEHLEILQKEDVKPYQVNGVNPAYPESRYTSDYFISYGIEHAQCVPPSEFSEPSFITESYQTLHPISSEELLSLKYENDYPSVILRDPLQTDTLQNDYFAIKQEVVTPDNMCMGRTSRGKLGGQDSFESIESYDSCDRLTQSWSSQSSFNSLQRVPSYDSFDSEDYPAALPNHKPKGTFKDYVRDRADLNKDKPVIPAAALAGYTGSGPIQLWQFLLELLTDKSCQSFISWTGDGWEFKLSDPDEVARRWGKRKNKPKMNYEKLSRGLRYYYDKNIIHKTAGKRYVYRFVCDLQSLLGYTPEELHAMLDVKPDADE
In words: ETS1 binding intensity (PBM fluorescence) (arbitrary fluorescence units); higher = stronger binding. As to conditions: ETS1 concentration 10 nM. How it is done:
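gcPBM on wild-type 36-bp genomic probes with two neighbouring ETS1 sites (4-24 bp apart). Recombinant human ETS1 (10 nM) was detected with anti-ETS1 antibody fluorescence. Values are medians over 3 replicate spots. The probes sit in constant array flanks that are not printed.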
Regarding CTCTTGGCAACATCCGGTCACATCCCCTCCGCTATT, the ETS1 binding intensity was 60900.
Regarding CCCAGCTAAAGGAAGTCTGGCACTTCCTCTCCTCAA, the ETS1 binding intensity turned out to be 2990.
Regarding CAACTTGTCGGAGCGGAACTTCCGGCGTCCTCCCTG, the ETS1 binding intensity turned out to be 22800.
To CCCGGAGTTCCGCGCGGCGCCAGCCCTTCCGCCACG belongs 375.
AGAAACGGAAAGAAAGTGACCCCTCCCTTCCTTTCA had an ETS1 binding intensity of 175.
On to TGCCACCACACCAGGATGCTTCCGTCTTTGAAGGCA, for which the ETS1 binding intensity amounted to 1030.
In turn, AGAATGAGCTGCAGGAAGGCGGAAGCACTAGCGTGC came in with an ETS1 binding intensity of 421.
To TCCACTCTGCGGAAGCCACGTTCATCCTGCCCTGCC belongs 586; to GGTGTTCCGGACCCGCGCGGTGCGGGGAGGAAGGCC, 1700.
As for TTCCACTTCCGGTCTTACCCGGCTACTTCCGCTGCT, the figure is 147000.
With CGTCACTTCCGGCGCCGCGTGAGGCCTTCCGGTGCC, the ETS1 binding intensity was found to be 73900.
To CGGCCCTTCCATTTCCTGCCTTCCTGCCTGCATTTG belongs 24200.
As for GTCACTTCCGGCAGCCGGAGGCAGCAGAGGAAGCCG, the ETS1 binding intensity stood at 71500.
GAGACGGGACTTCCGGCTCCCGGGGAAGTCCCGCCC showed an ETS1 binding intensity of 53500.
In turn, TCAACATCCTGCTTCTCAGGGCACCACAGGAAATGT had an ETS1 binding intensity of 36600.
Sequence TGTGATTTTCCATCCTGCCATTTCCTGGCACCCAGA returned an ETS1 binding intensity of 4620.
Regarding TTCCGACCGGAAGTGAGAAGAGGAGGAAGTTGGCTG, the ETS1 binding intensity was determined as 64200.
Consider TCGGACCGGAAGGAGTTGTTGGCGCTTCCGGTGGCC, for which the ETS1 binding intensity was determined as 15900.
For the sequence CGGCGTCAGCGGAACGGGCGGCTTCCGGCCGCGGCG, the ETS1 binding intensity came to 8120.
In turn, AGTCACACAGGAAATGGAGCCAGGGGATGTGCTCAA displayed an ETS1 binding intensity of 14800.
The sequence AGGCAGGAAGTACCGCCTGATGCTCAGCTTCCGCTG registered an ETS1 binding intensity of 9880.
Turning to CTGGGGGTCCGGATGCTTTGCGTTTCCCAGCAGTTG, the ETS1 binding intensity turned out to be 1230.
TGCCCTGCCTGCTTCCTCCCTTCCTTTCAACCCCAA had an ETS1 binding intensity of 2350.
To GATGACCTGCCATTTCCCCAGGAAAGCTGAGACCCC belongs 201; to GCACCGGAAGTGACCGCCTCGCGGCTGCTTCCTCTC, 57700; to CATTTACCACTTCCTGAGGTCATTTCCTGTTTTCTT, 25800.
Take AGGAGGAATGGCAGGAAGAGGAAGTGAAACCGACAA: the ETS1 binding intensity stood at 1690.
The sequence GCCCTTCCGGTTATTTCCCTTCCTGTTTGTCTGCCT displayed an ETS1 binding intensity of 48700.
To TGAGGCGGTTTCCTCGGCGCCTTTTCCGGCAGCGGC belongs 1360; to TGTTTACTTCCGGCTTTTCGCCTAATTCCGGCGGCC, 55000.
TGAATGCTGTCATTTCCGCTTCCGCCTCCTTCTTTC had an ETS1 binding intensity of 26500.
TGCTAAACTTCCCTGGGCCCCATCAGGAAATGTGAA showed an ETS1 binding intensity of 185.
CTATGGTAGGAAACCCAGAAAACAGGAAGTGGCCTC registered an ETS1 binding intensity of 3030.
GCTGCAACTTCCGGTGCGCTAGCCGGAAACGCGGGT came in with an ETS1 binding intensity of 78200.
Turning to ACAACTTCCTGTTACACAAGACAGGTATTTCCTCAT, the ETS1 binding intensity was found to be 59800.
The sequence TGGGGTCTTCCGGTTGGACCCCTGCTTCCGCTGATT displayed an ETS1 binding intensity of 24400.
Turning to GGCTGGGGCGGATGCCGGGGCTGTTCCGGGCCCTCC, the ETS1 binding intensity was found to be 1230.
CTGACCTGCTTCCTCATGGTTGTTTCCTGCCTATTG gave an ETS1 binding intensity of 3740.
The sequence GGGCGGGACTTCCGGCAAGGCGCGGAAGCGGCGGTA gave an ETS1 binding intensity of 46400.
The sequence CCGGCACTTCCGGCAGGCCAGGGCACTTCCGGGACC displayed an ETS1 binding intensity of 58000.
As for TATTCAAAGCCCACTTCCTTCCTGTAGCATTCATTC, the figure is 6220; as for TTACACTACTTCCGCCGCCTCACTTCCGGTGACGCG, 34100; as for ACGACGCAGCCACTTCCGATTCCGGTCGGAGCACCG, 8910.
Sequence GCCGAGGACACTTCCGCGGGCGGAACCTGCCGGCAC showed an ETS1 binding intensity of 5200.
The sequence AGCCTTTGTATTTCCTTTCAGAGGAAACCCCAATGC had an ETS1 binding intensity of 5570.
As for CAAACACATCCTGTTTGCACTTGACTTCCTGTTTTG, the figure is 37400.
As for ACCAGGGCTGCTTCCTCACATTTCCGGTCCTGAAAA, the ETS1 binding intensity is 27700.
In turn, AAGACTTCTACTTCCGGAGACTTCCTCATGCCATGC showed an ETS1 binding intensity of 33400.
AAAGCGCATTGCGGATGGCAATTCCGGTGCGTCATT showed an ETS1 binding intensity of 732.
Sequence CCTACAATTCCTGTTTTGGAGACCGCTTCCGGCAGC had an ETS1 binding intensity of 3700.
In turn, TTCCTCAGGGAAGTTCGGGTGAGAGGAAGTGCCTGC yielded an ETS1 binding intensity of 228.
With CGGGAGCAGCGGAAGTCATTAACATCCGCGGTTGTG, the ETS1 binding intensity came to 12500.
As to ACTGCCTTCCTGGCCTGGTGGTGAGAGGAAGTCGGG, the ETS1 binding intensity turned out to be 2260.
As for CAACGGCAGCTTCCTGCGGCGCCGGAAACGCTTCAA, the figure is 12100; as for CACCCATTTTCACTTCCGCTTCCGGTTGTCACAGGC, 26500.
CGGGACCGGAAGTGACGCAGAGAAGTTTCCGGGACT showed an ETS1 binding intensity of 56800.
Regarding TGAAGGCTTCCGCCAAGGTGAGGGGCTTCCTCTGGG, the ETS1 binding intensity is 9460.
For GGTCCGGAAACGGGACAGAAGGCCCACCTTCCTCCC, the ETS1 binding intensity stood at 8480.
In turn, GGTGCTCACGGATGCTACGCTTGTTCCTGTCTCCTC gave an ETS1 binding intensity of 370.
Sequence CGGGGCTCCCGGAAGCCGCCCCTTCCGCCAGCTTGC came in with an ETS1 binding intensity of 4520.
GGGGACCGGAAGCCAGCGGCAACAACTTCCGGCGGG returned an ETS1 binding intensity of 23100.
GGAAAGACGGCAGGAAATGGGGAAGTGGGAGGGAGA came in with an ETS1 binding intensity of 6220.
On to GGGTGCTTCCGGGGCAGCGCGCGCCACTTCCGACCT, for which the ETS1 binding intensity was found to be 33500.
